Compounds without any hit were thinned out: in the full panel of roughly 83,000, 20% have a hit.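 Treatment: one concentration, 48 hours, 96-well format. Scoring: percent growth, with anything below 10 considered active.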 Calls of active or inactive are those of the source.

In the test the test system is HS 578T breast. Briefly: NCI-60 one-dose screen, 48 h (100 = growth as untreated, 0 = no growth, -100 = all killed). Particulars: 10 µM unless noted.
Consider `COc1nccnn1`, for which the growth is 86.7% (inactive). Consider `Cc1ccc(S(=O)(=O)Nc2ccc(Cl)cc2)cc1`, for which the growth was 100% (inactive). With `COc1cc2c(cc1[N+](=O)[O-])-c1ccc([N+](=O)[O-])cc1/C2=N\O` the figure was 89% (inactive); with `O=C(Nc1nc2ccc(C(=O)N3CCN(c4ccc(Cl)c(Cl)c4)CC3)cc2s1)c1ccc(NCCc2ccccc2)c([N+](=O)[O-])c1`, 93.5% (inactive); with `Cc1c(C2=CCCCC2)c2ccccn2c1C(=O)c1cccc(S(=O)(=O)N2CCOCC2)c1`, 75.8% (inactive). As to `CC(C)CN(C(=O)c1ccc(Cl)cc1)c1c(N)n(CC(C)C)c(=O)[nH]c1=O`, the growth was 84.8% (inactive). As for `O=C1Nc2ccccc2/C1=C\c1cccc(/C=C2/C(=O)Nc3ccccc32)n1`, the growth was -39.2% (active).

`NC(=O)c1ccc[n+](CC(=O)N2CCN(c3cc4c(cc3F)c(=O)c(C(=O)O)cn4C3CC3)CC2)c1`: the growth was 91.1% (inactive). Consider `CCN(CCNc1cc(OC)cc2cccnc12)CCc1ccccc1`, for which the growth was 85.6% (inactive). With `COc1ccccc1N1CCN(C(=O)c2ccc3nc(NC(=O)c4ccc(NCCc5ccccc5)c([N+](=O)[O-])c4)sc3c2)CC1` the figure was 48.5% (inactive). With `CN1CCCC1=Nc1ccccc1` the figure was 106% (inactive); with `COc1ccc(/C(=C\c2ccccc2)C(=O)O)cc1OC`, 97% (inactive).

In the case of `NC(=S)N/N=C(/c1ccccc1)c1ccccc1N`, the growth was 97.2% (inactive).

For the molecule `COc1ccc(/C=N/NC(=O)c2cccc3cc[nH]c23)cc1O`, the growth was 15.2% (inactive). With `Nc1nnc(C(=O)c2cnc3n(c2=O)CCCCC3)s1` the figure was 99.7% (inactive); with `Nc1nnc2cc(Cl)ccc2n1`, 86.4% (inactive). As to `CC(=O)Nc1ccc(S(=O)(=O)NC2CCCCC2)cc1`, the growth was 92.7% (inactive). With `CC1=CC2(C)/C=C(C)/C=C\CC(O)/C=C3/C=CC(=C4C(=O)OC2(CC1C)C4=O)OC3` (stereo not drawn) the figure was -34% (active); with `CN1CCN(Cc2ccc(NC(=O)c3cncc(C#Cc4cnccc4C(F)(F)F)c3)cc2C(F)(F)F)CC1`, 53% (inactive). For the molecule `CC[C@@]12C=CCN3CC[C@]4(c5cc(NC(=O)COc6cc(OCC(=O)Nc7cc8c(cc7OC)N(C)[C@H]7[C@@](O)(C(=O)OC)[C@H](OC(C)=O)[C@]9(CC)C=CCN%10CC[C@]87[C@@H]%109)cc7oc(-c8ccccc8)cc(=O)c67)c(OC)cc5N(C)[C@@H]4[C@](O)(C(=O)OC)[C@H]1OC(C)=O)[C@H]32`, the growth is 39.4% (inactive). With `Cc1n[nH]c(C)c1-c1c(C)n[nH]c1C` the figure was -8.48% (active); with `CC(N)C(=O)NNc1n[nH]c(=S)n1N` (stereo not drawn), 88.2% (inactive); with `Cc1ccc(-c2csc(/N=C3\C(=O)Nc4ccccc43)n2)cc1`, 31.2% (inactive).

Values taken from PubChem BioAssay (NCI).
